Where “and” joins values, the source holds several entries; their conditions need not be identical. Equal values may be shown once. About 83,000 compounds went through this panel and 20% of them were active in at least one assay; those are over-represented in the sample as a whole.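 Note: values are percent growth. 100 is the growth of untreated cells, values between 100 and 0 indicate rising inhibition; between -100 and 0 indicates cell death.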 Values without a mark were called inactive. Calls of active or inactive are those of the source.
system: OVCAR-8 ovarian; assay: NCI-60 one-dose screen, 48 h (100 = growth as untreated, 0 = no growth, -100 = all killed); conditions: 10 µM
Description: Growth inhibition of the OVCAR-8 human tumor cell line is measured as a screen for anti-cancer activity. Cells are grown in 96 well plates and exposed to the test compound for 48 hours. Compounds are tested at a single concentration, which is 10^-5 M for most compounds. The reported endpoint is percent growth (GI% or GIPRCNT), where numbers from 0 - 100% represent growth inhibition, and numbers from -100% - 0 represent cell death. For example, a value of 40 represents 60% growth inhibition. A value of 0 means no net growth occurred over the course of the experiment. A value of -40 indicates 40% of cells at the beginning of the experiment died by the end of the experiment. A value of -100 means all cells are dead at the end of the experiment.
NCI-60 Human Tumor Cell Lines Screen was performed using the standard one-dose NCI protocol, which is described in more detail at https://dtp.cancer.gov/discovery_development/nci-60/default.htm.
Compounds with GIPRCNT values below 10 were considered active. Activity score was based on GIPRCNT using the following formula: […]
Score is 0 for GIPRCNT values of 100 or above, 50 for GIPRCNT values of 0, and 100 for GIPRCNT values of -100.

Compound	growth
O=C(Nc1cccc(Br)c1)Oc1cccc2cccnc12	102%
O=C(Nc1c(Cl)cccc1Cl)Oc1cccc2cccnc12	27%

same assay, conditions: 10 µM unless noted

Compound	growth
O=C(Oc1cccc2cccnc12)c1ccccc1	84.9% and 98.6%
Cn1c2ccccc2c2nnc(N/N=C/c3ccccn3)nc21	23.9%
Nc1nc(N)c2nc(CNc3ccc(C(=O)NC(CCC(=O)O)C(=O)O)cc3)cnc2n1 (stereo unspecified)	31.7% and 34.9%
CNC(=O)N/N=C/c1ccc([N+](=O)[O-])o1	96.5%
Cc1ccc(C(=Nc2ccccc2)N=P(c2ccccc2)(c2ccccc2)c2ccccc2)cc1	6.99% (active)
COc1cc(NS(C)(=O)=O)ccc1Nc1c2ccccc2nc2ccccc12	28.8% and 23.2% and 27.8%
Cc1ccc2nc(C[n+]3ccc4ccccc4c3)ccc2c1	57.8%
NC(=O)/C=C/C(=O)c1c(Cl)cccc1Cl	-67.4% (active)
N#CSCC(=O)c1ccc(Cl)cc1	63.7%
CN=C(N)N/N=C(\C)c1ccc2c(c1)Cc1cc(/C(C)=N/NC(N)=NC)ccc1-2	-53.5% (active)
CC1OC2CC(=O)OC2C2=C1C(=O)c1c(O)cccc1C2=O (stereo unspecified)	-14.7% (active)
CN(C)c1ccc(N=Nc2cccc3ccccc23)cc1	94.8%
CN(C)c1ccc(/C=N/N=C(\C#N)[S][Sn]([Cl])([c]2ccccc2)[c]2ccccc2)cc1	60.6%
c1ccc2c(c1)Nc1cc3ccccc3cc1N2	29.5%
CCN(CC)CC(C)(C)C(=O)/C=C/c1ccc(Cl)c(Cl)c1	-21.6% (active)
CCCCCC(CCCCC)C(=O)O	113%
CCOC(=O)c1c(C)[nH]c(CO)c1C	101%
O=C1c2ccccc2C(=O)N1c1ccccc1	98.6%
N#Cc1ccc([N+](=O)[O-])o1	89.9%

Compound	growth
CN1c2ccccc2C(C)(C)C12C=Cc1cc(O)ccc1O2 (stereo unspecified)	67.3%
N#CC1C(=O)SC2c3ccccc3C(=O)c3ccccc3C12 (stereo unspecified)	99%
Cc1ccc(NS(=O)(=O)c2ccc(C)cc2)cc1	97.5% and 92.7%
Nc1nc(N)c2c(ccc3c2ccn3Cc2cccc([N+](=O)[O-])c2)n1	-54.4% (active)
Oc1c(Cl)cc(Cl)c2cccnc12	41.2%
C[n+]1c(/C=C/c2ccc([N+](=O)[O-])cc2)ccc2ccccc21	91.3%
CC(=Nc1ccc(N(C)C)cc1)c1ccccc1	25.7%
O=[N+]([O-])c1ccc(N=Nc2ccc(O)cc2O)cc1	61.9%
O=Nc1ccccc1N=O	89.4%
CN(C)C(=O)SC1=C(c2c(Cl)cccc2Cl)C(=O)c2ccccc21	51.7%
O=C1c2cccnc2-c2nccc3c2c1nc1cc(Br)ccc13	-41.9% (active)
Oc1ccc(/C=N/NC(=S)Nc2ccccc2)nc1	15.2%
O=C(Nc1ccc(F)cc1)ON=C1CCCCC1	106% [100 µM]
NC(=S)N/N=C\c1nccc2c(C(F)(F)C(F)(F)C(F)(F)F)cccc12	-0.116% (active)
O=C(Nc1ccccc1)c1cc(Cl)ccc1O	44.9%
CNc1ccc(N)cc1	113%
Cc1ccnc2c1ccc1c(C)ccnc12	12.1%
Cc1c2ccccc2c(C)c2c1ccc1ccccc12	98.8%

same assay, conditions: 100 µM

Compound	growth
O=C(Nc1cccc(Br)c1)Oc1cccc2cccnc12	11%
O=C(Nc1c(Cl)cccc1Cl)Oc1cccc2cccnc12	10.2%

From PubChem BioAssay (NCI)
